In PubChem BioAssay (NCATS):
Results filed as inconclusive are left out. Calls of active or inactive are those of the source. The call rests on the fitted dose curve; in most records, active means well fitted curve in the direction sought with a large enough effect; inconclusive means small, poorly fitted or top-dose-only effect, or another doubt; inactive means no such curve, though single readings can be large; an effect the other way counts as inactive or inconclusive.

Tests used:
[1] = qHTS of pediatric cancer cell lines to identify multiple opportunities for drug repurposing: Primary screen for RD cells (AID 1347104); further: nearly all actives have a fitted effect of over 55% in size
Method in brief: (§1)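 CRCs from 8- or 11-point titrations (lowest final 0.59 nM NPC, 0.78 nM MIPE). Cell viability: CellTiter-Glo after 48 h incubation, 15 min room-temperature development, luminescence imaging.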

[2] = qHTS of pediatric cancer cell lines to identify multiple opportunities for drug repurposing: Primary screen for MG 63 (6-TG R) cells (AID 1347105); further: nearly all actives have a fitted effect of over 50% in size
Method in brief: as §1

[3] = qHTS of pediatric cancer cell lines to identify multiple opportunities for drug repurposing: Primary screen for control Hh wild type fibroblast cells (AID 1347106);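 further: series mostly up to about 46 µM; a drop in luminescence marks cytotoxicity and a rise apparent proliferation; nearly all actives have a fitted effect of over 55% in size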
Method in brief: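 Viability after 48 h compound treatment at 37C, 500-1,000 cells/well, read as ATP luminescence with CellTiter-Glo. Primary screens used 11-point (MIPE, 0.78 nM-46 µM) or 8-point (NPC, 0.59 nM-46 µM) final concentrations; follow-up screens used 11-point dilutions.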

[4] = qHTS of pediatric cancer cell lines to identify multiple opportunities for drug repurposing: Primary screen for Rh30 cells (AID 1347107); further: series mostly up to about 46 µM; nearly all actives have a fitted effect of over 75% in size
Method in brief: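 Cells (500-1,000/well) in growth media were settled 5 h at 37 degrees C, then given compounds for 48 h. Viability was read as CellTiter-Glo luminescence. Primary runs used MIPE at 11 points (0.78 nM-46 µM) and NPC at 8 points (0.59 nM-46 µM); follow-ups used 11 points.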

[5] = qHTS of pediatric cancer cell lines to identify multiple opportunities for drug repurposing: Primary screen for Rh41 cells (AID 1347108);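 further: series mostly up to about 46 µM; luminescence drop marks cytotoxic hits; nearly all actives have a fitted effect of over 70% in size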
Method in brief: as §1

Measured: Potency

CCn1ccc(NS(=O)(=O)c2ccc(N)cc2)nc1=O
inactive: [1] | [2] | [3] | [4] | [5]

COCCc1ccccn1
inactive: [1] | [2] | [3] | [4] | [5]

Cc1coc2ccccc2c1=O
inactive: [1] | [2] | [3] | [4] | [5]

Cc1ccccc1N1CCN(CCc2nnc3n2CCCC3)CC1
inactive: [1] | [2] | [3] | [4] | [5]

C[C@@H](C1=C(CCN(C)C)Cc2ccccc21)c1ccccn1
inactive: [1] | [2] | [3] | [4] | [5]

CC(=O)N[C@@H](CCC(N)=O)C(=O)O
inactive: [1] | [2] | [3] | [4] | [5]

O=C1NC(c2ccccc2)(c2ccccc2)C(=O)N1COP(=O)(O)O
inactive: [1] | [2] | [3] | [4] | [5]

COc1ccc2c(c1)c(CC(=O)OC/C=C(\C)CC/C=C(\C)CCC=C(C)C)c(C)n2C(=O)c1ccc(Cl)cc1
inactive: [1] | [2] | [3] | [4] | [5]

CCCCC(CC)COC(=O)c1ccccc1C(=O)O (centres undefined)
inactive: [1] | [2] | [3] | [4] | [5]

c1ccc2occc2c1
inactive: [1] | [2] | [3] | [4] | [5]

CCOC(=O)C(O)c1ccccc1 (centres undefined)
inactive: [1] | [2] | [3] | [4] | [5]

Cc1cc(C(C)(C)C)c(O)c(C(C)(C)C)c1
inactive: [1] | [2] | [3] | [4] | [5]

CCOC(=O)C(=O)CCCCCCl
inactive: [1] | [2] | [3] | [4] | [5]

O=C1CC2(CCCC2)CC(=O)N1
inactive: [1] | [2] | [3] | [4] | [5]

CCS(=O)(=O)c1ccc(OC)c(C(=O)OC)c1
inactive: [1] | [2] | [3] | [4] | [5]

O=C(O)CNC(=O)CNC(=O)CNC(=O)CSC(=O)c1ccccc1
inactive: [1] | [2] | [3] | [4] | [5]

OC1(c2ccccc2)CCNCC1
inactive: [1] | [2] | [3] | [4] | [5]

OCCOCCN1CCN(C(c2ccccc2)c2ccc(Cl)cc2)CC1 (centres undefined)
inactive: [1] | [2] | [3] | [4] | [5]

CO[C@@H]1[C@@H](O[C@@H]2O[C@H](C)[C@@H](O[C@H]3C[C@@](C)(O)[C@@H](O)[C@H](C)O3)[C@H](N(C)C)[C@H]2O)[C@@H](CC=O)C[C@@H](C)[C@@H](O[C@@H]2CC[C@H](N(C)C)[C@@H](C)O2)/C=C/C=C/C[C@@H](C)OC(=O)C[C@H]1OC(C)=O
inactive: [1] | [2] | [3] | [4]

CCC(C(=O)OCCN1CCOC(c2ccccc2)C1C)c1ccccc1 (centres undefined)
inactive: [1] | [2] | [3] | [4] | [5]

CN(C(=O)C(Cl)Cl)c1ccc(OC(=O)c2ccco2)cc1
inactive: [1] | [2] | [3] | [4] | [5]

O=C(O)C(=O)Nc1cccc(-c2nn[nH]n2)c1
inactive: [1] | [2] | [3] | [4] | [5]

CC(C)(C)C(=O)OCOC(=O)C1N2C(=O)CC2S(=O)(=O)C1(C)C (centres undefined)
inactive: [1] | [2] | [3] | [4] | [5]

CN1CC(=O)N2[C@H](c3ccc4c(c3)OCO4)c3[nH]c4ccccc4c3C[C@@H]2C1=O
inactive: [1] | [2] | [3] | [4] | [5]

CCOc1ncc(F)c(=O)[nH]1
inactive: [1] | [2] | [3] | [4] | [5]

C#CC(C)(CC)OC(=O)c1ccccc1C(=O)O (centres undefined)
inactive: [1] | [2] | [3] | [4] | [5]

N#CSCC(=O)O
inactive: [1] | [2] | [3] | [4] | [5]

Nc1nc(=O)n([C@@H]2O[C@H](CO)[C@@H](O)[C@@H]2F)cc1I
inactive: [1] | [2] | [3] | [4] | [5]

O=C(O)CCCC[P+](c1ccccc1)(c1ccccc1)c1ccccc1
inactive: [1] | [2] | [3] | [4] | [5]

COc1ccc2c(c1)CCCC2=O
inactive: [1] | [2] | [3] | [4] | [5]

Nc1c(I)cc(I)c(C(=O)N(CCC(=O)O)c2ccccc2)c1I
inactive: [1] | [2] | [3] | [4] | [5]

CC1(C)S[C@@H]2[C@H](NC(=O)C(c3ccccc3)S(=O)(=O)O)C(=O)N2[C@H]1C(=O)O (some centres undefined)
inactive: [1] | [2] | [3] | [4] | [5]

O=C1CC2(CCCC2)CC(=O)N1CCNCC1COc2ccccc2O1 (centres undefined)
inactive: [1] | [2] | [3] | [4] | [5]
